Reference: PubChem BioAssay (NCI)
Compounds without any hit were thinned out: in the full panel of roughly 83,000, 20% have a hit.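 Cell lines were cultured in 96-well plates, exposed to a single compound concentration, and assessed for percent growth 48 hours later.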 A number with no mark means an inactive call. Active and inactive are the calls of the source.

Tested on: RPMI-8226 leukemia
Assay: NCI-60 one-dose screen, 48 h (100 = growth as untreated, 0 = no growth, -100 = all killed)
Conditions: 10 µM unless noted
Method: Growth inhibition of the RPMI-8226 human tumor cell line is measured as a screen for anti-cancer activity. Cells are grown in 96 well plates and exposed to the test compound for 48 hours. Compounds are tested at a single concentration, which is 10^-5 M for most compounds. The reported endpoint is percent growth (GI% or GIPRCNT), where numbers from 0 - 100% represent growth inhibition, and numbers from -100% - 0 represent cell death. For example, a value of 40 represents 60% growth inhibition. A value of 0 means no net growth occurred over the course of the experiment. A value of -40 indicates 40% of cells at the beginning of the experiment died by the end of the experiment. A value of -100 means all cells are dead at the end of the experiment.
NCI-60 Human Tumor Cell Lines Screen was performed using the standard one-dose NCI protocol, which is described in more detail at https://dtp.cancer.gov/discovery_development/nci-60/default.htm.
Compounds with GIPRCNT values below 10 were considered active. Activity score was based on GIPRCNT using the following formula: […]
Score is 0 for GIPRCNT values of 100 or above, 50 for GIPRCNT values of 0, and 100 for GIPRCNT values of -100.

In order of rising growth:
1. Nc1ccccc1NC(=O)c1ccc(CN2CCC/C(=C\c3ccccn3)C2=O)cc1  11.8%
2. COc1cccc(-c2nn(-c3ccccc3)cc2-c2ccnc(NCCCNS(=O)(=O)c3ccc(C(F)(F)F)cc3)c2)c1  13.3%
3. Cc1ccc(/C=C(\C#N)c2cc3ccccc3n2C)cc1  14%
4. Cc1cc(N(CCCNc2ccnc3cc(Cl)ccc23)Cc2ccco2)nc(Cl)n1  18.6%
5. Cc1ccc(S(=O)(=O)Nc2ccc(-c3cc(-c4cccc(F)c4)c(C#N)c(=O)[nH]3)cc2)cc1  19.4%
6. O=S(=O)(NCCCNc1cc(-c2cn(-c3ccccc3)nc2-c2cccc(O)c2)ccn1)c1ccc(F)cc1  21.4%
7. CC1=CC(=O)N(c2cccc3c(N4C(=O)C=C(C)C4=O)cccc23)C1=O  21.5%
8. COc1cc(-c2cc3ncccc3c3nc(N)c4cccnc4c23)cc(OC)c1OC  23.2%
9. N#CC1c2ccccc2-c2ccccc2N1C(=O)c1ccccc1 (stereo not given)  26.4%
10. Nc1c2c(nc3ccc(Cl)cc13)CC(c1ccc(O)cc1)CC2=O (stereo not given)  34.9%
11. Clc1ccc2[nH]cc(-c3nc(-c4c[nH]c5ncccc45)cs3)c2c1  37.6%
12. Brc1ccc2[nH]cc(-c3nc(-c4c[nH]c5ncccc45)cs3)c2c1  39.9%
13. C(=C\c1c[nH]c2ccccc12)/c1ccc2ccccc2n1  44.7%
14. Cc1cc(C)nc(NC(N)=NCCc2ccccc2)n1  49.7%
15. COc1ccc(-c2cc(-c3c(C)oc4cc5occc5c(OC)c4c3=O)nc(N)c2C#N)cc1OC  55.2%
16. N=C(N)c1ccc(-c2ccc(-c3cc(F)cc(F)c3)o2)nc1  60.5%
17. C[C@H]1[C@@H]2[C@H]3CC[C@@H]4[C@@]5(C)Cc6c([nH]c7ccccc67)C(C)(C)[C@@H]5CC[C@@]4(C)[C@]3(C)CC[C@]23CO[C@]1(C)[C@@H](C(=O)/C=C/c1ccccn1)C3  62.5%
18. CCN1CCN(C(=O)[C@@]2(C)CC[C@]3(C)CC[C@]4(C)C(=CC(=O)[C@@H]5[C@@]6(C)CC[C@H](OCCC#N)C(C)(C)[C@@H]6CC[C@]54C)[C@@H]3C2)CC1  63.2%
19. Cc1ccc(N(CC(=O)Nc2ccc(S(=O)(=O)NC3CCN(C)CC3)cc2)S(=O)(=O)c2ccc(Cl)cc2)cc1  65.6%
20. NCCNc1nc(-c2ccccc2)nc2nc(-c3ccccc3)oc12  68.7%
21. O=C1c2ccccc2NC(c2cn(-c3ccccc3)nc2-c2cccnc2)N1Cc1ccccc1 (stereo not given)  76.5%
22. CCC1C(=O)COC1=O (stereo not given)  83.9%
23. COc1ccc2nc(-c3c(-c4ccccc4)nc4ncccn34)[nH]c2c1  88%
24. CC(C)/C=C/CC[C@](C)(O)[C@H]1CC[C@]2(C)[C@@H]1CC[C@@H]1[C@@]3(C)C/C(=C/c4cccc(C(F)(F)F)c4)C(=O)C(C)(C)[C@@H]3CC[C@]12C  95.4%
25. O=C(O)/C(=C/c1ccc(O)cc1)c1ccccc1  95.5%
26. O=C1OC(c2ccc(Cl)c(Cl)c2)=C/C1=C/c1cccc([N+](=O)[O-])c1  99%
27. Nc1ccc(Cl)cn1  101%
28. C/C(=C(/c1ccccc1)c1ccc(N2C(=O)c3cccc4c(NCc5ccccc5)ccc(c34)C2=O)cc1)c1ccccc1  102%
29. CC1(n2nnnc2N2CCCN(c3ncccc3N)CC2)CCC1  104%
30. S=c1[nH]nc2ccccn12  108%
31. N=C(N)c1ccc(S(N)(=O)=O)cc1  128%

`COc1ccc(-c2n/c(=C\c3c(O)[nH]c4ccc(OC)cc34)cc3c2=Nc2ccccc2-3)cc1` was tested, and the growth was -38.5% (active).
With `Cc1cc2nc3c4cc(Cl)ccc4n(CCN(C)C)c3nc2cc1C` the growth was -11.5% (active).
In the case of `Oc1cccc2ccc(N/N=C/c3cc(CN4CCCCC4)c(O)c4ncccc34)nc12`, the growth is reported as 0.883% (active).
In the case of `CN1CCN(c2ccc3nc(-c4[nH]ncc4Nc4ncnc5c4OCCCN5)[nH]c3c2)CC1`, the growth is reported as -36.3% (active).
For `COc1cc2c(cc1OC)C(=O)/C(=C/c1cc(-c3ccc4c(c3)OCO4)n[nH]1)C2`, the growth was -46.7% (active).
For `C/C(=N\Nc1cc(C)c2ccccc2n1)c1ccccn1`, the growth was -24% (active).
In the case of `Fc1ccc(Nc2nc(Nc3ccc(-c4nc5ccccc5[nH]4)cc3)nc(N3CCCC3)n2)cc1`, the growth is reported as -11.6% (active).
For `c1cc(N2CCCC2)c2nc(-c3[nH]ncc3Nc3ncnc4[nH]ccc34)[nH]c2c1`, the growth was -7.49% (active).
In the case of `CC(=O)c1c(C)[nH]c(-c2nc3ccc(N4CCN(C)CC4)cc3[nH]2)c1-c1ccc(OCC2CCOCC2)cc1`, the growth is reported as -2.05% (active).
